Here are results for six compounds from PubChem BioAssay.

Active and inactive are the calls of the source.

In assay [1] the test system is Plasmodium falciparum Sir2 (PF13_0152, Sir2A). Kind of assay: Plasmodium falciparum Sir2A binding compounds – biochemical, small-molecule microarray, 635 nm fluorescence, primary screen (AID 1098).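 Further: score merges spot fluorescence intensity with its signal-to-noise ratio.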 Particulars: fluorescence 635 nm, higher = more signal.
Assay [2] in a line: probe aDKK1 binding to arrayed compounds – biochemical, biotinylated probe, 635/667 nm fluorescence, primary screen (AID 1099).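 Further: score merges 667nm spot fluorescence with signal to noise across triplicate slides.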 The following applies: small-molecule microarray, higher = more signal.
The nature of assay [3]: probe aCHRDL2 binding to arrayed compounds – biochemical, biotinylated probe, 635/667 nm fluorescence, primary screen (AID 1100). The following applies: small-molecule microarray, higher = more signal.
Assay [4] can be described thus: change in splice reporter luminescence, either direction, cell-based, HEK293, spliceosome inhibition project, primary screen (AID 1101).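 Further: HEK293 cells carrying a splicing-competent luciferase reporter gene; test concentration not given here.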 Particulars: HEK293 splicing luciferase reporter, 24 h, higher = more signal, called active from +8 up or from −8 down. On the technique in general: A reporter such as luciferase makes a cellular process visible.
Assay [5] addresses Fibroblast growth factor 10 (Homo sapiens) (UniProt O15520). Kind of assay: compounds binding fibroblast growth factor 10 – biochemical, small-molecule microarray, 635 nm fluorescence, primary screen (AID 1102). Particulars: FGF10 binding, fluorescence 635 nm, higher = more signal.
In assay [6] the test system is glycogen synthase kinase-3 (GSK3A per assay name; protocol says GSK3B). Kind of assay: compounds binding glycogen synthase kinase-3 – biochemical, small-molecule microarray, 635 nm fluorescence, GSK3A, primary screen (AID 1103). Further: the record names both GSK3A and GSK3B. Particulars: fluorescence 635 nm, higher = more signal.
In assay [7] the target is Epidermal growth factor receptor (Homo sapiens) (UniProt P00533). Kind of assay: compounds binding epidermal growth factor receptor – biochemical, small-molecule microarray, 635 nm fluorescence, primary screen (AID 1104).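 Further: score merges 667 nm emission intensity with spot signal to noise over triplicate slides.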 Particulars: EGFR binding, higher = more signal.
Assay [8] deals with Follistatin-related protein 3 (Homo sapiens) (UniProt O95633). Description: compounds binding follistatin-related protein 3 – biochemical, small-molecule microarray, 635 nm fluorescence, primary screen (AID 1105).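 Further: score merges emission near 667 nm and signal to noise per printed spot across three slides.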 Particulars: FSTL3 binding, higher = more signal.
For assay [9], the target named is Dickkopf-related protein 1 (Homo sapiens) (UniProt O94907). Description: small molecules binding DKK1 protein – biochemical, small-molecule microarray, 635 nm fluorescence scan, primary screen (AID 1106).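 Further: score merges emission near 667 nm with signal to noise over three replicate slides.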 The following applies: higher = more signal.
The subject of assay [10] is Inhibin beta A chain (activin A). Kind of assay: small molecules binding activin A – biochemical, small-molecule microarray, 635 nm fluorescence scan, primary screen (AID 1107).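 Further: mouse activin A protein probed at 4.33 µg/mL on printed slides; score merges bound-protein fluorescence near 667 nm with spot signal-to-noise.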 The following applies: INHBA, higher = more signal.
Assay [11] relates to Human papillomavirus type 1a protein E7 (residues 44-93). Kind of assay: small molecules binding HPV E7 44-93 – biochemical, small-molecule microarray, residues 44-93, 635 nm fluorescence, primary screen (AID 1108).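 Further: E7 fragment applied at 1 µg/mL in TBST for 1 h at 4 C; score combines spot fluorescence with its signal to noise ratio.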 Particulars: fluorescence 635 nm, higher = more signal.
The nature of assay [12]: hepatitis C replication reporter changes, two-sided – Huh7 cells, luciferase reporter, HCV replication inhibitor project, primary screen (AID 1109).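 Further: huh7 hepatoma cells harbouring a luciferase neomycin HCV replicon reporter; luciferase luminescence as measure of HCV replicon replication; test concentration not given here.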 Particulars: Huh7 HCV replicon luciferase reporter, 48 h; higher = more signal.
Assay [13] deals with Left-right determination factor 2 (Homo sapiens) (UniProt O00292). Description: small molecules binding LEFTY2 protein – biochemical, small-molecule microarray, 635 nm fluorescence scan, primary screen (AID 1110). Particulars: higher = more signal.
The target of assay [14] is Calmodulin-1 (Homo sapiens) (UniProt P0DP23). Kind of assay: small molecules binding calmodulin-1 with EGTA – biochemical, small-molecule microarray, Cy5-labelled CALM1, profiling panel (AID 1111).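 Further: labelled calmodulin applied in Tris saline Tween buffer holding calcium plus EGTA and DTT.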 Particulars: Cy5-CALM1 binding fluorescence, higher = more signal.
The target is the same in assay [15]. Kind of assay: small molecules binding Ca-loaded calmodulin-1 – biochemical, small-molecule microarray, Cy5-labelled CALM1, plus calcium, artefact control for SMM control-protein annotation, profiling panel (AID 1112).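 Further: score merges spot fluorescence with signal to noise from triplicate slides.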 Particulars: Cy5-CALM1 binding fluorescence, higher = more signal.
A short description of assay [16]: probe aWnt5a binding to arrayed compounds – biochemical, biotinylated probe, 635/667 nm fluorescence, primary screen (AID 1113).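 Further: score merges 667 nm fluorescence intensity with signal-to-noise per printed feature.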 The following applies: small-molecule microarray, higher = more signal.
Assay [17] can be described thus: probe aShh binding to arrayed compounds – biochemical, biotinylated probe, 635/667 nm fluorescence, primary screen (AID 1114).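 Further: probe is biotin-labelled aShh protein from a stem cell growth factor screen; measures binding of labelled protein to compounds printed on the slide; score merges feature fluorescence at 667 nm with signal-to-noise.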 Particulars: small-molecule microarray, higher = more signal.
Assay [18] is described as follows: probe aNog binding to arrayed compounds – biochemical, biotinylated probe, 635/667 nm fluorescence, primary screen (AID 1115).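 Further: probe is biotinylated aNog protein used at 0.15 µg/mL for 1 h at 4 C; z-score combines 667 nm fluorescence of each spot with its signal to noise.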 Particulars: small-molecule microarray, higher = more signal.
Assay [19] concerns the target Torsin-1A-interacting protein 1 (Homo sapiens) (UniProt Q5JTV8). Kind of assay: compound microarray binding of lysate hLAP1 – cell lysate, small-molecule microarray, COS7 lysate, 635/667 nm fluorescence, primary screen (AID 1116). Particulars: 635 nm fluorescence, higher = more signal.
For assay [20], the target named is Alpha-bungarotoxin (Bungarus multicinctus) (UniProt P60615). Description: compounds binding labelled alpha-BTX control protein – biochemical, small-molecule microarray, Alexa647 label, 635/667 nm fluorescence, artefact control for SMM control protein annotation, profiling panel (AID 1117). Particulars: alpha-BTX-A647 binding fluorescence, higher = more signal.
Alpha-bungarotoxin (Bungarus multicinctus), sequence (P60615 whole entry, looked up): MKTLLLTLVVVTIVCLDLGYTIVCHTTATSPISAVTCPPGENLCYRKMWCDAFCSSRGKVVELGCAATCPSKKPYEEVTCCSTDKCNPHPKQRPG

Dickkopf-related protein 1 (Homo sapiens), sequence (O94907 whole entry, looked up): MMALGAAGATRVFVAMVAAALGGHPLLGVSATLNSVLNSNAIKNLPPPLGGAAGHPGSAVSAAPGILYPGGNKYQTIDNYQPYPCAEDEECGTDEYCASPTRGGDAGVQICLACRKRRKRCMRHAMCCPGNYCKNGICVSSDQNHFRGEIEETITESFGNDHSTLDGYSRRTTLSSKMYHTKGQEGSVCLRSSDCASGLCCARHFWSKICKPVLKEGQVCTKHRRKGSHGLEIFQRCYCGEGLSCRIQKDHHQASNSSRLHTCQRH
Fibroblast growth factor 10 (Homo sapiens), sequence (O15520 whole entry, looked up): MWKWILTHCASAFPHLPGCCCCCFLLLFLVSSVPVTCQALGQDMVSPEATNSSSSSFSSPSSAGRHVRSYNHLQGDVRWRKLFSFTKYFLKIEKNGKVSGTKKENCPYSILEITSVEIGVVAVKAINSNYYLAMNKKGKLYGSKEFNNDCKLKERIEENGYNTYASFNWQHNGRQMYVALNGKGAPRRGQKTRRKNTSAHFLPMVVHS
Torsin-1A-interacting protein 1 (Homo sapiens), sequence (Q5JTV8 whole entry, looked up): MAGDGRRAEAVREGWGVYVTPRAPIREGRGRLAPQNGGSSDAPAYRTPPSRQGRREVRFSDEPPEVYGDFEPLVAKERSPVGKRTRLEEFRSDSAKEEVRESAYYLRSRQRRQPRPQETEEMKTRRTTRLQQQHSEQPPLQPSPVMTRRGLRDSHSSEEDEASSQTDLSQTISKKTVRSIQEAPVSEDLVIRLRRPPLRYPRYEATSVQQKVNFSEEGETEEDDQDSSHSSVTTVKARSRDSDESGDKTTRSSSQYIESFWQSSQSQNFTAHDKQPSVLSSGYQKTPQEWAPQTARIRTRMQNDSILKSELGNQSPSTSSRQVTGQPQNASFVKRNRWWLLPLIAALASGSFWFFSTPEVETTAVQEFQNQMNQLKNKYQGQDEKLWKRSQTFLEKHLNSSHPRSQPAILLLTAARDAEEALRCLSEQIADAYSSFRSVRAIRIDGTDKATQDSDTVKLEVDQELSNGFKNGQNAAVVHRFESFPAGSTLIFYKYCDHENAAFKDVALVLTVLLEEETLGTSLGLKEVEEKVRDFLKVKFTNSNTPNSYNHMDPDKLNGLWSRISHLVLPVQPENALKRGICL
Left-right determination factor 2 (Homo sapiens), sequence (O00292 whole entry, looked up): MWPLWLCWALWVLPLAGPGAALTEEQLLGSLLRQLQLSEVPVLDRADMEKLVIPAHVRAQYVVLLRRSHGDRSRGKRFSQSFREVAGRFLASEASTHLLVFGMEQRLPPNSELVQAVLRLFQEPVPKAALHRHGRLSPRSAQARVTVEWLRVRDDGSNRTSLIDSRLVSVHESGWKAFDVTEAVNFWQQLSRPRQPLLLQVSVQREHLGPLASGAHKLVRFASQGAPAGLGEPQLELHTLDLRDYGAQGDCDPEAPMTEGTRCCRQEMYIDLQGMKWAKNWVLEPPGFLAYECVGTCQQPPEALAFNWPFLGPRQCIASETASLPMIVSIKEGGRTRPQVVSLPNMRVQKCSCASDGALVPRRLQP
Epidermal growth factor receptor (Homo sapiens), sequence (P00533 whole entry, looked up): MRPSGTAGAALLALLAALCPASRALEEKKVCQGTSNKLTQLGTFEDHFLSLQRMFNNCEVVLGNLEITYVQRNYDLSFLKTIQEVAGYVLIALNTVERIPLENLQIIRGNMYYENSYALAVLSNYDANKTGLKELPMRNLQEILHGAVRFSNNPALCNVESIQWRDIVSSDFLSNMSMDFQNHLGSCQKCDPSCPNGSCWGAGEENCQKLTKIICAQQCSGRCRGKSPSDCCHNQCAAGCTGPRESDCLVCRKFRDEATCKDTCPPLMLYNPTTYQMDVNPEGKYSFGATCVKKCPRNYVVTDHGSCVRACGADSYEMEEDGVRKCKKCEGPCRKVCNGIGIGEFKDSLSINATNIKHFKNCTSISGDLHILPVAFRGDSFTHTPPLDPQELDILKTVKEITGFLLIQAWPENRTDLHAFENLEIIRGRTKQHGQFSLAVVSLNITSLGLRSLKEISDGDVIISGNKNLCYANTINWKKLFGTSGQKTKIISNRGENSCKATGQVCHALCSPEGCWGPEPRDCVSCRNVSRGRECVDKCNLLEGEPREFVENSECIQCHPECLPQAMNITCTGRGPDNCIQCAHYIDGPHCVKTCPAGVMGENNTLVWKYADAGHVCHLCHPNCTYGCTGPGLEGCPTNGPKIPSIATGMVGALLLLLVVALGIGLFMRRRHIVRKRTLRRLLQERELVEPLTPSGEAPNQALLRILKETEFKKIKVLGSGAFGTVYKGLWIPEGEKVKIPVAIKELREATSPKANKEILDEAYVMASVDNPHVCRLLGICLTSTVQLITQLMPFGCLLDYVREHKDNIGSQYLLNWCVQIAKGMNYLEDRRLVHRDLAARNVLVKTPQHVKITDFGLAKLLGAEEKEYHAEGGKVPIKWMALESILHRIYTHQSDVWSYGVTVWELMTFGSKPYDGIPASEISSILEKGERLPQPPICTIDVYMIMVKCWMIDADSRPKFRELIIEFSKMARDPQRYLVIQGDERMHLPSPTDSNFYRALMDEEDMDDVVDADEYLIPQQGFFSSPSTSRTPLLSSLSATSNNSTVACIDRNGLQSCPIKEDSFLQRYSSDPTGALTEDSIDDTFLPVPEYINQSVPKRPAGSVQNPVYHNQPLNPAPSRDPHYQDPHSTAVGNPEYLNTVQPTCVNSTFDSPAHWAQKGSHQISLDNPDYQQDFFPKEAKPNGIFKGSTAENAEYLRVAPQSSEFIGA
Follistatin-related protein 3 (Homo sapiens), sequence (O95633 whole entry, looked up): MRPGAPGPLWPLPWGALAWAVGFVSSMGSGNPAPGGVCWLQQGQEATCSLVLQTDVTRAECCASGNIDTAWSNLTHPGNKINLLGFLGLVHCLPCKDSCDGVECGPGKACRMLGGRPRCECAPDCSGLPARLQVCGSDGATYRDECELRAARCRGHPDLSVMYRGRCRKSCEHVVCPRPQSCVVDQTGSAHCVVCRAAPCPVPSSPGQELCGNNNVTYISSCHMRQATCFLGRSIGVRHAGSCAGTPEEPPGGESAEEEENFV

Turning to `COC(=O)C(CC#Cc1ccc2c(c1)[C@]1(C(=O)N2)[C@H](C(=O)Nc2nc3ccccc3s2)[C@H]2C(=O)O[C@H](c3ccccc3)[C@H](c3ccccc3)N2[C@@H]1c1ccc(O)cc1)C(=O)OC`, the composite z-score was 1.18 in assay [1]; 0.381 in assay [2]; 0.454 in [3]; 1.28 in assay [5]; 1.29 in assay [6]; 0.642 in [7]. Besides, the composite z-score worked out at 1.4 in assay [8]; 0.829 in assay [9]; 0.381 in assay [10]; 1.45 in assay [11]; 0.829 in assay [13]; 0.728 in assay [14]. Besides, the composite z-score in assay [15] was 0.255; in [16], 0.027; in [17] it was -0.0977; in [18] it was 0.406; in assay [19] it was 1.89; in assay [20], 0.982. For the same compound, the z-score in [4] was -0.204 (inactive); in assay [12], -0.801.

Turning to `CCOC(=O)C1=CC[C@@H](c2ccccc2)N(S(=O)(=O)c2ccc(C)cc2)[C@H]1c1ccccc1C`, the composite z-score worked out at 1.42 in [1]; 0.311 in assay [2]; 0.431 in assay [3]; 0.607 in [5]; 0.683 in assay [6]; 0.375 in assay [7]. The composite z-score was 1.05 in assay [8]; 0.349 in assay [9]; 0.97 in assay [10]; 1.18 in assay [11]; 0.104 in [13]; 0.232 in assay [14]. For the same compound, the composite z-score in [15] was 0.296; in assay [16] it was -0.0512; in assay [17] it was 0.294; in assay [18] it was -0.0496; in assay [19] it was 0.336; in [20], -0.0244. Also, the z-score in [4] is -0.876 (inactive); in assay [12], -1.6.

Consider `CN(C)C(=O)[C@@]1(CCS(=O)(=O)c2ccccc2)COC(c2ccc(OCCCO)cc2)=N1`, for which the composite z-score came out at 0.656 in [1]; 0.476 in [2]; 0.977 in assay [3]; 0.314 in assay [5]; 0.476 in [6]; 0.0041 in assay [7]. Moreover, the composite z-score in [8] was -0.448; in assay [9], -0.471; in assay [10] it was 1.04; in [11], 1.31; in assay [13], 0.149; in assay [14] it was 0.614. The composite z-score in assay [15] is -0.429; in assay [16], -0.154; in [17], 0.414; in assay [18], -0.288; in assay [19], 2.75; in assay [20] it was 0.301. The z-score in assay [4] was -0.824 (inactive); in assay [12] it was -2.25.

Turning to `CC(C)CNC(=O)[C@@]1(Cc2ccccc2I)c2ccccc2C(=O)N(C2CCCCC2)[C@H]1c1ccc(CO)cc1`, the composite z-score was 1.53 in [1]; 0.778 in assay [2]; 1.02 in assay [3]; 0.51 in [5]; -0.218 in assay [6]; -0.272 in [7]. The composite z-score in [8] is 0.248; in assay [9] it was -0.271; in assay [10] it was 0.504; in assay [11] it was 0.63; in assay [13] it was -0.294; in [14], 0.424. Moreover, the composite z-score in [15] is 0.349; in assay [16], 0.0477; in [17] it was 0.199; in [18], -0.237; in assay [19], 0.961; in assay [20], 3. Besides, the z-score in assay [4] is 1.14 (inactive); in assay [12] it was -1.62.

Take `O=C(NCCN1CCOCC1)C1N=C(c2ccc(OCCCO)cc2)N(c2ccccc2)O1` (stereo not given): the composite z-score in assay [1] was determined as 0.439; in assay [2], 0.273; in assay [3] it was 0.766; in [5], 1.56; in assay [6], 1.08; in [7], 0.837. Besides, the composite z-score stood at 0.751 in assay [8]; 0.915 in assay [9]; 0.145 in assay [10]; 0.694 in assay [11]; 1.08 in assay [13]; 0.745 in assay [14]. The composite z-score in assay [15] was -0.177; in assay [16], 0.139; in [17] it was -0.0457; in [18], 0.05; in assay [19], 1.68; in assay [20], 1.55. Besides, the z-score in assay [4] was -0.764 (inactive); in [12] it was 0.289.

Turning to `CC(C)NC(=O)[C@@]1(C)c2ccccc2C(=O)N(Cc2cc(C(F)(F)F)cc(C(F)(F)F)c2)[C@H]1c1ccc(CO)cc1`, the composite z-score is 1.2 in assay [1]; 0.0251 in assay [2]; 1.17 in [3]; -0.609 in assay [5]; -0.589 in assay [6]; -0.584 in [7]. Moreover, the composite z-score was -1.13 in [8]; -0.788 in assay [9]; -0.0259 in [10]; 1.02 in assay [11]; -0.826 in [13]; 0.226 in assay [14]. For the same compound, the composite z-score in [15] is 0.764; in assay [16] it was -0.101; in [17] it was -0.0398; in assay [18], 1.07; in assay [19] it was 0.454; in [20], -0.361. Besides, the z-score in assay [4] was 0.207 (inactive); in assay [12], -0.319.
